# Data taken from the supplement of paper PMC4466140.
# ± gives the standard deviation of the averaged measurements.
# How the values were obtained:
# Assay in all cases: SPOT peptide array binding signal intensity (averaged, normalized) (arbitrary units (background-subtracted, floor 0; scale differs between SH3 domains)); higher = stronger binding of the SH3 domain to the peptide
# [1] = molecular target: AgAbp1
# Outline: (§1)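 GST-fused SH3 domains from four yeast species were expressed in E. coli BL21(DE3), purified on glutathione Sepharose and incubated at 10 μg/ml overnight at 4°C in TBS-based blocking buffer on cellulose membranes carrying synthetic 15-mer peptides, with cysteines replaced by serines. Bound protein was detected with anti-GST antibody, an HRP anti-mouse secondary and luminol, then imaged and quantified with Genespotter. Binding signal is the normalized, background-subtracted spot intensity averaged over replicates, in arbitrary units that differ between domains.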
# [2] = molecular target: AgBbc1
# Outline: as §1
# [3] = molecular target: AgBem1-D1
# Outline: as §1
# [4] = molecular target: AgBzz1-D1
# Outline: as §1
# [5] = molecular target: AgBzz1-D2
# Outline: as §1
# [6] = molecular target: AgCyk3
# Outline: as §1
# [7] = molecular target: AgFus1
# Outline: as §1
# [8] = molecular target: AgHof1
# Outline: as §1
# [9] = molecular target: AgHse1
# Outline: as §1
# [10] = molecular target: AgLsb1
# Outline: as §1
# [11] = molecular target: AgLsb4
# Outline: as §1
# [12] = molecular target: AgMyo5
# Outline: as §1
# [13] = molecular target: AgNbp2
# Outline: as §1
# [14] = molecular target: AgRvs167
# Outline: as §1
# [15] = molecular target: AgSho1
# Outline: as §1
# [16] = molecular target: AgSla1-D1-D2
# Outline: as §1
# [17] = molecular target: AgSla1-D3
# Outline: as §1
# [18] = molecular target: CaAbp1-D1
# Outline: as §1
# [19] = molecular target: CaAbp1-D2
# Outline: as §1
# [20] = molecular target: CaBbc1
# Outline: as §1
# [21] = molecular target: CaBem1-D1
# Outline: as §1
# [22] = molecular target: CaBzz1-D1
# Outline: as §1
# [23] = molecular target: CaBzz1-D2
# Outline: as §1
# [24] = molecular target: CaCyk3
# Outline: as §1
# [25] = molecular target: CaFus1
# Outline: as §1
# [26] = molecular target: CaHof1
# Outline: as §1
# [27] = molecular target: CaHse1
# Outline: as §1
# [28] = molecular target: CaLsb1
# Outline: as §1
# [29] = molecular target: CaLsb4
# Outline: as §1
# [30] = molecular target: CaMyo5
# Outline: as §1
# [31] = molecular target: CaNbp2
# Outline: as §1
# [32] = molecular target: CaRvs167
# Outline: as §1
# [33] = molecular target: CaRvs167-3
# Outline: as §1
# [34] = molecular target: CaSho1
# Outline: as §1
# [35] = molecular target: CaSla1-D1-D2
# Outline: as §1
# [36] = molecular target: CaSla1-D3
# Outline: as §1
# [37] = molecular target: ScAbp1
# Outline: as §1
# [38] = molecular target: ScBbc1
# Outline: as §1
# [39] = molecular target: ScBem1-D1
# Outline: as §1
# [40] = molecular target: ScBzz1-D1
# Outline: as §1
# [41] = molecular target: ScBzz1-D2
# Outline: as §1
# [42] = molecular target: ScCyk3
# Outline: as §1
# [43] = molecular target: ScFus1
# Outline: as §1
# [44] = molecular target: ScHof1
# Outline: as §1
# [45] = molecular target: ScHse1
# Outline: as §1
# [46] = molecular target: ScLsb1
# Outline: as §1
# [47] = molecular target: ScLsb2
# Outline: as §1
# [48] = molecular target: ScLsb3
# Outline: as §1
# [49] = molecular target: ScLsb4
# Outline: as §1
# [50] = molecular target: ScMyo3
# Outline: as §1
# [51] = molecular target: ScMyo5
# Outline: as §1
# [52] = molecular target: ScNbp2
# Outline: as §1
# [53] = molecular target: ScPex13
# Outline: as §1
# [54] = molecular target: ScRvs167
# Outline: as §1
# [55] = molecular target: ScSho1
# Outline: as §1
# [56] = molecular target: ScSla1-D1-D2
# Outline: as §1
# [57] = molecular target: ScSla1-D3
# Outline: as §1
# [58] = molecular target: SpAbp1-D1
# Outline: as §1
# [59] = molecular target: SpBbc1
# Outline: as §1
# [60] = molecular target: SpBzz1-D1
# Outline: as §1
# [61] = molecular target: SpBzz1-D2
# Outline: as §1
# [62] = molecular target: SpCyk3
# Outline: as §1
# [63] = molecular target: SpHof1
# Outline: as §1
# [64] = molecular target: SpHof1-2
# Outline: as §1
# [65] = molecular target: SpHof1-3
# Outline: as §1
# [66] = molecular target: SpHse1
# Outline: as §1
# [67] = molecular target: SpLsb1
# Outline: as §1
# [68] = molecular target: SpLsb4
# Outline: as §1
# [69] = molecular target: SpMyo1
# Outline: as §1
# [70] = molecular target: SpNbp2
# Outline: as §1
# [71] = molecular target: SpPex13
# Outline: as §1
# [72] = molecular target: SpRvs167
# Outline: as §1
# [73] = molecular target: SpSla1-D1-D2
# Outline: as §1
# [74] = molecular target: SpSla1-D3
# Outline: as §1
binder,measurement,setting,value
VSKLRSPNTPRRLRK,SPOT peptide array binding signal intensity,[1],210 ± 71
same,SPOT peptide array binding signal intensity,[2],284 ± 140
same,SPOT peptide array binding signal intensity,[3],116 ± 54
same,SPOT peptide array binding signal intensity,[4],65.5 ± 29
same,SPOT peptide array binding signal intensity,[5],44.8 ± 5.3
same,SPOT peptide array binding signal intensity,[6],7 ± 0.71
same,SPOT peptide array binding signal intensity,[7],192 ± 110
same,SPOT peptide array binding signal intensity,[8],68 ± 14
same,SPOT peptide array binding signal intensity,[9],352 ± 230
same,SPOT peptide array binding signal intensity,[10],3.38 ± 4.1
same,SPOT peptide array binding signal intensity,[11],48.8 ± 16
same,SPOT peptide array binding signal intensity,[12],2.75 ± 2.5
same,SPOT peptide array binding signal intensity,[13],84.2 ± 8.8
same,SPOT peptide array binding signal intensity,[14],9.83 ± 2.1
same,SPOT peptide array binding signal intensity,[15],13 ± 2.8
same,SPOT peptide array binding signal intensity,[16],334 ± 170
same,SPOT peptide array binding signal intensity,[17],8.88 ± 5.8
same,SPOT peptide array binding signal intensity,[18],897 ± 89
same,SPOT peptide array binding signal intensity,[19],576 ± 100
same,SPOT peptide array binding signal intensity,[20],863 ± 130
same,SPOT peptide array binding signal intensity,[21],64 ± 8.5
same,SPOT peptide array binding signal intensity,[22],156 ± 7.4
same,SPOT peptide array binding signal intensity,[23],146 ± 120
same,SPOT peptide array binding signal intensity,[24],47.2 ± 1.1
same,SPOT peptide array binding signal intensity,[25],230 ± 22
same,SPOT peptide array binding signal intensity,[26],0.5 ± 0.71
same,SPOT peptide array binding signal intensity,[27],4.62 ± 3.4
same,SPOT peptide array binding signal intensity,[28],0.75 ± 0.35
same,SPOT peptide array binding signal intensity,[29],778 ± 490
same,SPOT peptide array binding signal intensity,[30],3.38 ± 0.18
same,SPOT peptide array binding signal intensity,[31],166 ± 86
same,SPOT peptide array binding signal intensity,[32],23.8 ± 10
same,SPOT peptide array binding signal intensity,[33],28.2 ± 2.5
same,SPOT peptide array binding signal intensity,[34],131 ± 3.9
same,SPOT peptide array binding signal intensity,[35],270 ± 140
same,SPOT peptide array binding signal intensity,[36],3.88 ± 0.53
same,SPOT peptide array binding signal intensity,[37],41 ± 23
same,SPOT peptide array binding signal intensity,[38],266 ± 81
same,SPOT peptide array binding signal intensity,[39],25.2 ± 17
same,SPOT peptide array binding signal intensity,[40],23 ± 9.9
same,SPOT peptide array binding signal intensity,[41],9.25 ± 3.9
same,SPOT peptide array binding signal intensity,[42],110 ± 25
same,SPOT peptide array binding signal intensity,[43],143 ± 42
same,SPOT peptide array binding signal intensity,[44],≤ 0
same,SPOT peptide array binding signal intensity,[45],701 ± 130
same,SPOT peptide array binding signal intensity,[46],33.2 ± 7.8
same,SPOT peptide array binding signal intensity,[47],11.8 ± 1.1
same,SPOT peptide array binding signal intensity,[48],2420 ± 260
same,SPOT peptide array binding signal intensity,[49],70.5 ± 9.2
same,SPOT peptide array binding signal intensity,[50],2.62 ± 2.3
same,SPOT peptide array binding signal intensity,[51],2.88 ± 1.9
same,SPOT peptide array binding signal intensity,[52],275 ± 49
same,SPOT peptide array binding signal intensity,[53],8.5 ± 12
same,SPOT peptide array binding signal intensity,[54],230.2 ± 2.2
same,SPOT peptide array binding signal intensity,[55],258 ± 32
same,SPOT peptide array binding signal intensity,[56],953 ± 160
same,SPOT peptide array binding signal intensity,[57],36.2 ± 41
same,SPOT peptide array binding signal intensity,[58],384 ± 320
same,SPOT peptide array binding signal intensity,[59],5.75 ± 1.1
same,SPOT peptide array binding signal intensity,[60],236 ± 150
same,SPOT peptide array binding signal intensity,[61],≤ 0
same,SPOT peptide array binding signal intensity,[62],5.75 ± 4.6
same,SPOT peptide array binding signal intensity,[63],183 ± 6
same,SPOT peptide array binding signal intensity,[64],17 ± 8.5
same,SPOT peptide array binding signal intensity,[65],319 ± 74
same,SPOT peptide array binding signal intensity,[66],172 ± 74
same,SPOT peptide array binding signal intensity,[67],33.8 ± 4.6
same,SPOT peptide array binding signal intensity,[68],2990 ± 950
same,SPOT peptide array binding signal intensity,[69],3.25 ± 2.5
same,SPOT peptide array binding signal intensity,[70],109 ± 68
same,SPOT peptide array binding signal intensity,[71],5.5 ± 2.1
same,SPOT peptide array binding signal intensity,[72],195 ± 91
same,SPOT peptide array binding signal intensity,[73],10.2 ± 3.9
same,SPOT peptide array binding signal intensity,[74],2.5 ± 0.71
FYHRPAPKPPVTKKV,SPOT peptide array binding signal intensity,[1],250
same,SPOT peptide array binding signal intensity,[2],123
same,SPOT peptide array binding signal intensity,[3],68
same,SPOT peptide array binding signal intensity,[4],89
same,SPOT peptide array binding signal intensity,[5],65
same,SPOT peptide array binding signal intensity,[6],6
same,SPOT peptide array binding signal intensity,[7],≤ 0
same,SPOT peptide array binding signal intensity,[8],3
same,SPOT peptide array binding signal intensity,[9],≤ 0
same,SPOT peptide array binding signal intensity,[10],138
same,SPOT peptide array binding signal intensity,[11],≤ 0
same,SPOT peptide array binding signal intensity,[12],38.8
same,SPOT peptide array binding signal intensity,[13],1040
same,SPOT peptide array binding signal intensity,[14],1.33
same,SPOT peptide array binding signal intensity,[15],≤ 0
same,SPOT peptide array binding signal intensity,[16],≤ 0
same,SPOT peptide array binding signal intensity,[17],6.5
same,SPOT peptide array binding signal intensity,[18],281
same,SPOT peptide array binding signal intensity,[19],269
same,SPOT peptide array binding signal intensity,[20],454
same,SPOT peptide array binding signal intensity,[21],364
same,SPOT peptide array binding signal intensity,[22],2440
same,SPOT peptide array binding signal intensity,[23],529
same,SPOT peptide array binding signal intensity,[24],10.5
same,SPOT peptide array binding signal intensity,[25],≤ 0
same,SPOT peptide array binding signal intensity,[26],≤ 0
same,SPOT peptide array binding signal intensity,[27],≤ 0
same,SPOT peptide array binding signal intensity,[28],3
same,SPOT peptide array binding signal intensity,[29],≤ 0
same,SPOT peptide array binding signal intensity,[30],8
